From PubChem BioAssay (NCATS) come the findings set out here.

Records with an inconclusive call do not appear. The source made the active and inactive calls. Unless noted, calls come from the whole dose curve.

Assay [1] addresses Glucocorticoid receptor (Homo sapiens) (UniProt P04150). Put plainly: qHTS assay for small molecule agonists of glucocorticoid receptor signaling (AID 588532; active = well fitted curve in the direction sought with a large enough effect in the signal ratio, with a control signal flat; the % refers to the signal ratio;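 note: 100% = dexamethasone at 0.1 µM and 0% = DMSO only wells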). As to conditions: HeLa MMTV-bla, beta-lactamase ratio, agonist, 18 h; stronger effect = higher value; percent of dexamethasone control, DMSO zero. In outline:
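Stimulation of a glucocorticoid response element-driven beta-lactamase gene was measured in HeLa cells. Responses were scaled between DMSO basal and 0.1 uM dexamethasone, then fitted for half-maximal stimulation.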

The target is the same in assay [2]. Put plainly: qHTS assay for small molecule antagonists of glucocorticoid receptor signaling (AID 588533; active = well fitted inhibition curve with a large enough effect in the signal ratio, with a control signal flat, not every such curve was filed as active; the % refers to the signal ratio;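 note: cells stimulated with 2 nM dexamethasone as agonist; % is set by controls: 0 for no effect and ±100 for the full control effect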). To be noted: HeLa MMTV-bla, GRE beta-lactamase ratio, antagonist mode, 18 h; series mostly up to 76.8 µM. In outline:
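Antagonist-mode qHTS: compound titrations added to GRE-bla HeLa cells, then dexamethasone 2 nM final; 18 h, 37 C. CCF4 FRET fluorescence normalized to dexamethasone and DMSO; IC50 from Hill fit.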
Background: In qHTS, concentration-response curves come from the screen itself.

The target of assay [3] is Peroxisome proliferator-activated receptor gamma (Homo sapiens) (UniProt P37231). In words: qHTS assay for small molecule agonists of peroxisome proliferator-activated receptor gamma signaling (AID 588536; active = well fitted curve in the direction sought with a large enough effect in the signal ratio, with a control signal flat, not every such curve was filed as active; the % refers to the signal ratio;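 note: 0% = DMSO basal wells and 100% = rosiglitazone at 2 µM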). As to conditions: HEK293 PPARg-UAS-bla, beta-lactamase ratio, 16 h, percent of rosiglitazone response, DMSO as zero; series mostly up to 76.7 µM. In a few lines: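 Ratiometric blue/green fluorescence (405 nm excitation; 460 and 530 nm emission) from CCF4-loaded HEK293 reporter cells serves as signal. Exposure to test compounds lasts 16 h at 37 C in medium containing 1% charcoal/dextran-treated serum.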
Chain of Peroxisome proliferator-activated receptor gamma (Homo sapiens) (P37231 whole entry, looked up): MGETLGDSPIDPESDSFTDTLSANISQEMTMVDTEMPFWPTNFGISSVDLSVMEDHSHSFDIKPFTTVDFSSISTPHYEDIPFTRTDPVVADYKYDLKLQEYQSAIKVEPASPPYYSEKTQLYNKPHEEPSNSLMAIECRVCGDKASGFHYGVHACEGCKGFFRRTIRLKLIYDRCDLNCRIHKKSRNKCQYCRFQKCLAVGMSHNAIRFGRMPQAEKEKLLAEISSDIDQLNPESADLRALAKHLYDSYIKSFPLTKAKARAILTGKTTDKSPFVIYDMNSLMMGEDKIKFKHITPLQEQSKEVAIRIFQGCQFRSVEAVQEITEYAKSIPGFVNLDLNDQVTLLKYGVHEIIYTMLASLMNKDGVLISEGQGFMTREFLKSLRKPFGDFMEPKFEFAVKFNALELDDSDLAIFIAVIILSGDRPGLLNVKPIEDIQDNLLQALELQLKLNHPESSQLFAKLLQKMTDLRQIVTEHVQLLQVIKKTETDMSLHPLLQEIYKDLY

Assay [4] shares this target. In words: qHTS assay for small molecule antagonists of peroxisome proliferator-activated receptor gamma signaling (AID 588537; active = well fitted inhibition curve with a large enough effect in the signal ratio, with a control signal flat, not every such curve was filed as active; the % refers to the signal ratio;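 note: reporter cells co-stimulated with 50 nM rosiglitazone agonist during compound treatment; % of control where 0% means no effect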). To be noted: HEK293 PPARg-UAS-bla, beta-lactamase ratio, antagonist mode; series mostly up to 76.8 µM. In outline:
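PPAR-gamma-UAS-bla HEK293 cells (3000/well, 1% charcoal/dextran-stripped FBS) were preincubated 6-6.5 h at 37 C, given titrated compounds, then stimulated with 50 nM rosiglitazone for 16 h. Beta-lactamase activity was read with CCF4 dye; IC50 came from Hill fits.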

The target of assay [5] is Vitamin D3 receptor (Homo sapiens) (UniProt P11473). In words: qHTS assay for small molecule antagonists of vitamin D receptor signaling (AID 588541).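 Note: receptor activated by calcitriol during compound treatment; % is set by controls: 0 for no effect and ±100 for the full control effect.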 To be noted: HEK293T VDR-UAS-bla, beta-lactamase ratio, antagonist mode; series mostly up to 76.7 µM. In outline: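 VDR-UAS-bla HEK293T cells (2000/well, 2% charcoal-stripped FBS) were treated with titrated compounds plus 1-alpha,25-dihydroxyvitamin D3 (50 nM or 3 nM final) for 16 h at 37 C. CCF4 beta-lactamase fluorescence was read; Hill fits gave IC50.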
Chain of Vitamin D3 receptor (Homo sapiens) (P11473 whole entry, looked up): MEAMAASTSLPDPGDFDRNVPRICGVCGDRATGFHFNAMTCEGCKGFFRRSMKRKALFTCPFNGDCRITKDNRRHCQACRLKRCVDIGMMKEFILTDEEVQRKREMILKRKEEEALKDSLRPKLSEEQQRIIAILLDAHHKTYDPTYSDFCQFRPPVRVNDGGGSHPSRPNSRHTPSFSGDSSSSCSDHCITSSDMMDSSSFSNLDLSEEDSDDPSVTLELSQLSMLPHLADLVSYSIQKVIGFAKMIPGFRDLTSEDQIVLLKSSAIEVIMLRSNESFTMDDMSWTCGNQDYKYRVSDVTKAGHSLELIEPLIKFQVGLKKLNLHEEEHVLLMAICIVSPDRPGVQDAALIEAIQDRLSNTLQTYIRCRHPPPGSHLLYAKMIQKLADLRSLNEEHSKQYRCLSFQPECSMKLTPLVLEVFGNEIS

Assay [6] has the same target. Put plainly: qHTS assay for small molecule agonists of vitamin D receptor signaling (AID 588543).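 Note: 0% = DMSO basal and 100% = reference agonist control.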 To be noted: HEK293T VDR-UAS-bla, beta-lactamase ratio, 16 h; series mostly up to 76.8 µM. In a few lines:
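Measured: β-lactamase reporter activity (CCF4, 405 nm excitation, 460/530 nm emission) in HEK293T VDR-UAS-bla cells after 16 h compound exposure at 37 °C. Normalization against 50 nM 1α,25-dihydroxyvitamin D3 and DMSO; Hill-fit EC50.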

The nature of assay [7]: qHTS assay for small molecule agonists of retinoid X receptor alpha signaling (AID 588544).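 For activation: 0% = DMSO basal wells and 100% = reference agonist.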 To be noted: HEK293T RXRa-UAS-bla, beta-lactamase reporter, 18 h; 530 nm emission.
For assay [8], the target named is Retinoic acid receptor RXR-alpha (Homo sapiens) (UniProt P19793). The assay is described as above. To be noted: HEK293T RXRa-UAS-bla, beta-lactamase reporter, 18 h; series mostly up to 76.7 µM.
Chain of Retinoic acid receptor RXR-alpha (Homo sapiens) (P19793 whole entry, looked up): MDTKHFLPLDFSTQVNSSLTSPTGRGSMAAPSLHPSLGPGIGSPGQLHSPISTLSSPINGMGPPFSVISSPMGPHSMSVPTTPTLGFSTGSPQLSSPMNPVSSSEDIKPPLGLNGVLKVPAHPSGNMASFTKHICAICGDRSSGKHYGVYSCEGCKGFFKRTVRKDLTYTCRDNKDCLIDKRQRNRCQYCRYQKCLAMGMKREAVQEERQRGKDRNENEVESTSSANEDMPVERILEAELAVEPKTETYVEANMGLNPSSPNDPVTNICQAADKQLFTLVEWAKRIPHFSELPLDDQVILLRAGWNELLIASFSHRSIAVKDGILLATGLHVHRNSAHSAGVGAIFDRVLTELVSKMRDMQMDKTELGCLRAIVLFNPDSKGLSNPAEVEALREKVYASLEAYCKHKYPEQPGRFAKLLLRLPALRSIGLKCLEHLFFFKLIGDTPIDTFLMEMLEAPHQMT
The nature of assay [9]: qHTS assay for small molecule antagonists of retinoid X receptor alpha signaling (AID 588546; active = well fitted inhibition curve with a large enough effect in the signal ratio, with a control signal flat, not every such curve was filed as active; the % refers to the signal ratio;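 note: cells stimulated with 9-cis-retinoic acid as agonist; % is set by controls: 0 for no effect and ±100 for the full control effect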). As to conditions: HEK293T RXRa-UAS-bla, beta-lactamase ratio, antagonist mode; measured here: W530 green channel, cytotoxicity proxy. In outline: (§1)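 Beta-lactamase reporter inhibition, read as CCF4 fluorescence ratio (ex 405, em 460/530 nm) after 2 h at RT. HEK293T UAS-bla cells, 2500/well, were stimulated with 9-cis-RA at 500 or 100 nM final alongside test compound for 18 h at 37 C.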

Assay [10] deals with Retinoic acid receptor RXR-alpha (Homo sapiens) (UniProt P19793). The assay is described as above. As to conditions: HEK293T RXRa-UAS-bla, beta-lactamase ratio, antagonist mode. In outline:
as §1

Assay [11] concerns the target Thyroid hormone receptor beta (Homo sapiens) (UniProt P10828). Put plainly: qHTS assay for small molecule antagonists of thyroid hormone receptor beta signaling (AID 588547; active = well fitted inhibition curve with a large enough effect in the signal ratio, with a control signal flat, not every such curve was filed as active; the % refers to the signal ratio;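 note: cells stimulated with 0.4 nM T3 agonist during compound exposure; % is set by controls: 0 for no effect and ±100 for the full control effect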). To be noted: TR-UAS-bla HEK293, beta-lactamase ratio, antagonist mode, 18 h. In outline:
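TR-UAS-bla GripTite HEK293 cells in 2% charcoal/dextran FBS medium were preincubated 4 h at 37 C, given compound (0.59 nM to 92 uM) plus 0.4 nM T3 (final) for 18 h, then CCF4 for 2 h at RT; Hill fit gave IC50.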

In assay [12] the target is Voltage-gated inwardly rectifying potassium channel KCNH2 (Homo sapiens) (UniProt Q12809). In words: qHTS Assay for Small Molecule Inhibitors of the Human hERG Channel Activity (AID 588834; active = well fitted inhibition curve with a large enough effect;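 note: top concentration of the series differs between compounds; % is set by controls: 0 for no effect and ±100 for the full control effect; lower thallium flux fluorescence means stronger hERG block; nearly all actives have a fitted effect of over 50% in size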). To be noted: U2OS BacMam hERG, FluxOR thallium flux fluorescence; series mostly up to 92.2 µM. In outline: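 Blockade is seen as reduced FluxOR thallium-flux fluorescence in U2OS cells expressing hERG from a BacMam construct, in Opti-MEM with 2% FCS. Concentration-response data fitted to the Hill equation for AC50.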
Chain of Voltage-gated inwardly rectifying potassium channel KCNH2 (Homo sapiens) (Q12809 whole entry, looked up): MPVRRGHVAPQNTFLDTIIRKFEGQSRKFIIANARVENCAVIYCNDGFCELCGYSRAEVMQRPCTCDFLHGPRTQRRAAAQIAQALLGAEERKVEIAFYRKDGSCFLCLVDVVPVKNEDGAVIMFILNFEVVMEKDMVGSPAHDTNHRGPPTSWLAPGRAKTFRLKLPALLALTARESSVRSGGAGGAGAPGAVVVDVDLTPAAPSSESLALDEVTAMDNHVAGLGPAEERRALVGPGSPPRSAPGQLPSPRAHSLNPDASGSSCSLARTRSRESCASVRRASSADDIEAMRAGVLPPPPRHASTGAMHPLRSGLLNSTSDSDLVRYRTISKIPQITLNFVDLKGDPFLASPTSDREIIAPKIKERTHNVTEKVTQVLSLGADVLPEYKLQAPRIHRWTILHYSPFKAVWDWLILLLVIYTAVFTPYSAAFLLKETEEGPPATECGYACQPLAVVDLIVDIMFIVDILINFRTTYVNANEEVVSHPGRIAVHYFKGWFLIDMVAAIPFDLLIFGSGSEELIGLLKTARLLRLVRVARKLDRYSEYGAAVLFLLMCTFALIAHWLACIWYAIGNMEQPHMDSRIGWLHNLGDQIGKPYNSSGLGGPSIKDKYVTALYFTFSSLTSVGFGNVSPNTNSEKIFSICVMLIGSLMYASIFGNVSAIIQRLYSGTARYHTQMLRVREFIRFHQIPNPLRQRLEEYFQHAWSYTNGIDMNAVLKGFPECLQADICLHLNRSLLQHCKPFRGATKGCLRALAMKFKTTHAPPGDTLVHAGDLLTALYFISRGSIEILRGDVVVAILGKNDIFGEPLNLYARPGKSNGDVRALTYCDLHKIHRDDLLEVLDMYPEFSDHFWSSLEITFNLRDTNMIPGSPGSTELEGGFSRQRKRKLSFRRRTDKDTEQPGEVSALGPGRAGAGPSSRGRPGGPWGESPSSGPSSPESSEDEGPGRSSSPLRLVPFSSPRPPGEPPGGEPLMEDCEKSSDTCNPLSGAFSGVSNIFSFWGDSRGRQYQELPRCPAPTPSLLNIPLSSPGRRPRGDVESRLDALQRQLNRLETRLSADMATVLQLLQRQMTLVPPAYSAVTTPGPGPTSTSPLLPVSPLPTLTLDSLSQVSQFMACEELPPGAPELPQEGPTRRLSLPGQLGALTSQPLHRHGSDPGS

A short description of assay [13]: qHTS assay for small molecule activators of the p53 signaling pathway (AID 651743; active = well fitted activation curve with a large enough effect in the signal ratio, not every such curve was filed as active; the % refers to the signal ratio; note: % of control where 0% means no effect). To be noted: HCT-116 p53RE-bla, beta-lactamase FRET ratio, 16 h; stronger effect = higher value. In outline:
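p53RE-bla HCT-116 cells with a stably integrated beta-lactamase reporter under p53 response elements were plated, rested 5 hours at 37 C/5% CO2, then exposed to compounds in DMSO for 16 hours at 37 C. LiveBLAzer B/G FRET substrate was read after 2 hours at room temperature.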

Assay [14] in a line: qHTS assay for small molecule activators of the nuclear factor-kappa B (NF-kB) signaling pathway (AID 651749; active = well fitted activation curve with a large enough effect in the signal ratio; the % refers to the signal ratio; note: % of control where 0% means no effect). To be noted: NF-kB-bla ME-180 cells, beta-lactamase FRET ratio, 16 h; stronger effect = higher value. In a few lines:
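ME-180 cells stably carrying a beta-lactamase reporter under an NF-kB response element were exposed to compound or DMSO vehicle for 16 hr at 37C, 5% CO2. Pathway activation was read by FRET, since reporter expression disrupts FRET.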

Assay [15] concerns the target Thyroid hormone receptor beta (Homo sapiens) (UniProt P10828). Put plainly: qHTS assay for small molecule agonists of thyroid hormone receptor beta signaling (AID 588545).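 Note: 0% = DMSO only and 100% = 10 nM T3.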 As to conditions: TR-UAS-bla GripTite HEK 293, beta-lactamase ratio, agonist mode, 18 h, percent of T3 response, DMSO as zero; series mostly up to 76.7 µM. In a few lines: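 TR-UAS-bla GripTite HEK 293 cells (2500/well, medium with 2% charcoal/dextran FBS) were treated in agonist mode for 18 h at 37 C, titrated. Beta-lactamase was read by CCF4 ratio after 2 h; normalized to 10 nM T3 (100%) and DMSO, Hill-fitted for EC50 and efficacy.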

Assay [16] in a line: qHTS assay for small molecule antagonists of peroxisome proliferator-activated receptor delta signaling (AID 588535; active = well fitted inhibition curve with a large enough effect in the signal ratio, with a control signal flat, not every such curve was filed as active; the % refers to the signal ratio;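 for max response: cells co-treated with a PPAR-delta agonist as stimulator during compound exposure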). As to conditions: HEK293T PPARd-UAS-bla, beta-lactamase FRET ratio, 18 h; 460 nm channel. In outline: (§2)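 GeneBLAzer PPAR-delta-UAS-bla HEK293T cells in medium with 2% charcoal/dextran FBS were preincubated 5 hrs at 37 C, then given compounds, incubated 18 hrs at 37 C, and read by CCF4 beta-lactamase fluorescence; IC50 from Hill fits.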

In assay [17] the target is Peroxisome proliferator-activated receptor delta (Homo sapiens) (UniProt Q03181). Described as above. As to conditions: HEK293T PPARd-UAS-bla, beta-lactamase FRET ratio, 18 h; series mostly up to 76.7 µM. In outline: as §2
Chain of Peroxisome proliferator-activated receptor delta (Homo sapiens) (Q03181 whole entry, looked up): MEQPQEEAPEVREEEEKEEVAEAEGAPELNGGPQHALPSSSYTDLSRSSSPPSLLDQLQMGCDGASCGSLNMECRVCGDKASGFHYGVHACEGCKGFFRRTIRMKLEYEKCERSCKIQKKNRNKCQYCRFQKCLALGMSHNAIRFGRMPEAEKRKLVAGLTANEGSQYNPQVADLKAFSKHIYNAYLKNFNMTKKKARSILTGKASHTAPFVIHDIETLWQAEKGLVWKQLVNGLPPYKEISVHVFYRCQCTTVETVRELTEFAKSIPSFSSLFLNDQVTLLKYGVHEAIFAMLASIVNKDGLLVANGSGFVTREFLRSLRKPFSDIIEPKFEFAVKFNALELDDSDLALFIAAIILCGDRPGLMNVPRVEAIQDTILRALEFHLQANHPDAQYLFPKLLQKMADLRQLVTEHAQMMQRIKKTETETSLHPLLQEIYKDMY
A short description of assay [18]: qHTS assay for small molecule agonists of the antioxidant response element (ARE) signaling pathway (AID 651741; active = well fitted activation curve with a large enough effect in the signal ratio; the % refers to the signal ratio; note: potency is the fitted concentration of half-maximal effect; for activation: % of control where 0% means no effect). As to conditions: HepG2 ARE-bla reporter, beta-lactamase FRET ratio, 16 h; series mostly up to 96 µM. In a few lines:
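ARE-bla HepG2 cells (beta-lactamase reporter under ARE control) were plated at 2,000 cells/well, preincubated 5 h at 37 C/5% CO2, then treated with DMSO-dissolved compounds for 16 h at 37 C; LiveBLAzer B/G FRET substrate added, fluorescence read after 2 h at room temperature.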

Chain of Thyroid hormone receptor beta (Homo sapiens) (P10828 whole entry, looked up): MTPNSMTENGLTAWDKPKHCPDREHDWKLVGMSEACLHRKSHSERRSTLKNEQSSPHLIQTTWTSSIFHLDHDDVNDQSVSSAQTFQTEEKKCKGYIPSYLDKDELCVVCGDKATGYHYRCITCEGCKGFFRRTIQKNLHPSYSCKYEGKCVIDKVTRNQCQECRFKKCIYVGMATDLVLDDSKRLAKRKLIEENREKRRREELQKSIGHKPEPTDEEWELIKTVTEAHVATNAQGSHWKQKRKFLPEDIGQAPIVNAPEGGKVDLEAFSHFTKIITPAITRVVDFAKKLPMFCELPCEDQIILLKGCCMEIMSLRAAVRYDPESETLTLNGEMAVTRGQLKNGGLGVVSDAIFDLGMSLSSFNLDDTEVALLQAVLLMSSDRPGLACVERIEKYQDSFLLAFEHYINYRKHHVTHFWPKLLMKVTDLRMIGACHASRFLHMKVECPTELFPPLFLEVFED
Chain of Glucocorticoid receptor (Homo sapiens) (P04150 whole entry, looked up): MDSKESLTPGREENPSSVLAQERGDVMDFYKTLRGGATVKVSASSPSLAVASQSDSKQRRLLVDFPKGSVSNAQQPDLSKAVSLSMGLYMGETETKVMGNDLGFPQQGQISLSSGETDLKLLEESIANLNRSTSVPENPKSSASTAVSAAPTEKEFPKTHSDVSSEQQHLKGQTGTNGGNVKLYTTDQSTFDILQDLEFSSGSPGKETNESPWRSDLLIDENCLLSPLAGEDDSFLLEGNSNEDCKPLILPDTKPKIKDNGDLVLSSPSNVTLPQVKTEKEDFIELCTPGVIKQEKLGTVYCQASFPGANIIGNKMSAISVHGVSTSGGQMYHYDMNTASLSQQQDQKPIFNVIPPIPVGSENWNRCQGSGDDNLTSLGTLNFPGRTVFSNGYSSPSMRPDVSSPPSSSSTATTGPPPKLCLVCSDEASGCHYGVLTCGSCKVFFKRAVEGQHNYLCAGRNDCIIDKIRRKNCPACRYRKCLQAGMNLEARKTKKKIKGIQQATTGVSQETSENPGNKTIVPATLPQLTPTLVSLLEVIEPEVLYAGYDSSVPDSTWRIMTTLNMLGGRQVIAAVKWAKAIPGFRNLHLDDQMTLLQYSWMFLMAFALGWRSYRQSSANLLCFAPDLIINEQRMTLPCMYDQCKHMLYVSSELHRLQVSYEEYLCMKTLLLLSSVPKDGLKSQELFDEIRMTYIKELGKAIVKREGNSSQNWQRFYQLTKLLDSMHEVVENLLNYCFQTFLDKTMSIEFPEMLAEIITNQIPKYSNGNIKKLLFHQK

As for `CCCCCCO`, the activation in assay [1] was -1.01% (inactive); in assay [13], -2.65% (inactive); in assay [14], -0.278% (inactive). Further, the result in [2], in assay [3], in assay [4], in assay [5], in assay [6] and in [8] was inactive. The max response is -18.4% in [7], -3.18% in [9] and -1.79% (inactive) in [10]. In assay [11], the activity change % (negative = inhibition) is 4.77% (inactive). The Potency result in assay [12] is “inactive”.

Consider `CC/C(C)=N/O`, for which the activation is 3.82% (inactive) in assay [1] and -0.712% (inactive) in assay [13]. The outcome in [2], in assay [5], in [6], in [8] and in assay [15] was inactive. For the same molecule, the max response in assay [7] is -14.2%.

For `CCOC(=O)C(C)C(C)=O` (centres undefined), the activation in assay [1] is -10.2% (inactive); in assay [13], 6.52% (inactive). Besides, the result in assay [2], in assay [8] and in assay [15] was inactive. In assay [7], the max response was -14.3%. Further, the activity change % (negative = inhibition) in assay [11] was 2.26% (inactive). The Potency result in assay [12] is “inactive”.

With `O=C(O)c1ccccc1C(=O)O`, the activation in assay [1] was -4.91% (inactive); in [13], -2.08% (inactive); in [14], -0.93% (inactive). For the same molecule, the result in assay [2], in assay [8] and in [15] was inactive. Besides, the max response in [16] was 14.7%; in assay [7], 13.6%; in assay [9] it was 4.98%; in assay [10], -5% (inactive). For the same molecule, the Potency result in assay [17] and in assay [12] was “inactive” each time.

`Nc1nc(CC(=O)O)cs1`: the values for the activation in [1] and in assay [13] were 1.59% (inactive) and -1.45% (inactive), respectively. The result in [2], in assay [3], in [4], in assay [6], in assay [8] and in assay [15] was inactive. Besides, the max response in [7] is -4.19%; in assay [9], -14%; in [10], -13.3% (inactive). Also, the Potency result in assay [18] is “inactive”.

In the case of `Cc1ccc2nc(-c3ccc(N)cc3)sc2c1S(=O)(=O)O`, the figures for the activation in assay [1] and in assay [13] were 22.8% (inactive) and 18.6% (inactive), respectively. Further, the outcome in [4] and in assay [5] was inactive. Further, the max response is -1.52% in assay [9] and 30.6% (inactive) in [10]. The Potency entry in assay [12] is “inactive”. Besides, the Potency in assay [18] was 42.2 µM (active).

For the molecule `O=Cc1c(Cl)cccc1Cl`, the outcome in assay [2], in [3], in [4], in assay [5], in assay [6] and in [8] was inactive. Also, the result in [15] was inactive. The max response in assay [16] was -29.6%; in assay [7], 3.02%; in [9], -5.87%; in assay [10] it was -1.18% (inactive). Moreover, the Potency entry in assay [17] and in assay [18] was “inactive” throughout. In addition, the activity change % (negative = inhibition) in assay [11] is -16.1% (inactive). Also, the results for the activation in assay [13] and in [14] were -2.41% (inactive) and -0.578% (inactive), respectively.

Turning to `C/C(C=O)=C/c1ccccc1`, the result in assay [2], in assay [3], in [4], in [5], in assay [6] and in assay [8] was inactive. In addition, the max response in [16] was -13.6%; in [7] it was -15.6%; in assay [9] it was 2.35%; in assay [10] it was -7.56% (inactive). Also, in assay [17], the Potency result was “inactive”. For the same molecule, in assay [11], the activity change % (negative = inhibition) is -5.38% (inactive). In addition, the activation in [14] was -1.45% (inactive).

On to `O=Cc1ccccc1Cl`, for which the outcome in assay [2], in [3], in [4], in assay [5], in assay [8] and in assay [15] was inactive. Moreover, the max response in assay [7] was -11.2%; in assay [9], 3.56%; in assay [10] it was 26.5% (inactive). For the same molecule, in [11], the activity change % (negative = inhibition) is 5% (inactive). Besides, the Potency result in assay [12] and in assay [18] was “inactive” each time. For the same molecule, the activation in [14] is -1.13% (inactive).
